Compound activity (PubChem)
A selection: hits, their analogues and other compounds. The true share with any hit is near 1.6%.
VCAM1 TNFa inh = inhibitors of TNFa-induced VCAM1 expression, primary screen, imaging, HUVEC, TNFa stimulus, immunofluorescence | HUVEC TNFa-induced VCAM-1 immunofluorescence, high-content imaging | inhibition, % at 2 µM | AID 802, 2007 | actives 0.48% (n = 95,000);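 active means inhibition above the batch mean plus 3 SD, with images confirmed as a hit by eye, cut at about 37% in these data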;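 further: 0% = TNF-stimulated DMSO wells and 100% = unstimulated control wells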
F-actin modifier = modifiers of F-actin cytoskeleton organization, primary screen, imaging, HUVEC, phalloidin staining, high-content imaging; AID 836, 2007; inhibition, % at 2 µM; HUVEC TNFa F-actin phalloidin imaging; actives 0.18% (n = 91,000);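 active means inhibition above the batch mean plus 3 SD and confirmed as a hit by visual image inspection, cut at about 30% in these data, passing the limit was not always enough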
TNFa cytotox = cytotoxicity in TNFa-stimulated HUVEC, primary screen, cytotoxicity control for VCAM1 expression modulator project, imaging, Hoechst nuclei count. AID 848, 2007. actives 0.17% (n = 93,000). HUVEC TNFalpha-stimulated, Hoechst cell count. cell count reduction, % at 2 µM;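 active means cell count reduction exceeding the screen mean by over 5 SD, scaled to untreated wells per plate, cut at about 78% in these data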;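 further: cells counted after 24 h of TNF alpha exposure following the 1 h pretreatment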
E-sel TNF inh = E-selectin induction blockers in HUVEC – imaging, immunofluorescence, high content, primary screen | actives 0.71% (n = 120,000) | AID 1246, 2008 | HUVEC TNFa-induced E-selectin immunofluorescence | inhibition, % at 2 µM;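 active means inhibition above the batch mean plus 3 SD, and confirmed as a hit on visual image review, cut at about 43% in these data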;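 further: 0% = TNF-stimulated DMSO wells and 100% = unstimulated control wells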
S1P2 agonist = S1P2 receptor agonists, primary screen, cell-based; activation, % at 4.5 µM; S1P2-expressing cell line, agonist reporter read-out; AID 729, 2007; actives 0.46% (n = 97,000); Sphingosine 1-phosphate receptor 2 (Homo sapiens), O95136; in the data active means activation above about 16%;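 further: 0% = vehicle low control and 100% = maximal reference agonist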
Target sequence (O95136 whole entry, looked up): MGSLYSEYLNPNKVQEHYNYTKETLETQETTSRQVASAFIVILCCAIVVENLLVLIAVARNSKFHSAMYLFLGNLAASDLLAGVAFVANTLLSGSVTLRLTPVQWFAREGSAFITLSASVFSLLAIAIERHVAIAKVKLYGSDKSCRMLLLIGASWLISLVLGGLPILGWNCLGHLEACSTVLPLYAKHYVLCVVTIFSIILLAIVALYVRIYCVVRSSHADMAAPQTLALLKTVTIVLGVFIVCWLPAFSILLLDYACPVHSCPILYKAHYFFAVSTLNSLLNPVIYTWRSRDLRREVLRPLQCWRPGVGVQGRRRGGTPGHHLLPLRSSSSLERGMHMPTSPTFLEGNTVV
S1P2 blocker = human S1P2 receptor antagonists, primary screen, cell-based. cell-based S1P2 antagonist assay, inhibition at 5 uM. inhibition, % at 5 µM. actives 0.21% (n = 97,000). AID 736, 2007; in the data active means inhibition above about 45%;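 further: CRE beta-lactamase reporter cells expressing human S1P2 stimulated with S1P; 0% = agonist at EC80 alone and 100% = agonist plus reference antagonist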
Starred values were filed as active, the others as inactive; · = not tested or not shown.

SMILES	VCAM1 TNFa inh	F-actin modifier	TNFa cytotox	E-sel TNF inh	S1P2 agonist	S1P2 blocker
COc1cccc(NC(=O)c2ccc3snnc3c2)c1	-19	1	·	-16	-3	2
Oc1ccccc1Nc1nc(NCC2CCCO2)c2ccccc2n1 (stereo unspecified)	-11	6	-20	65*	-3	20
COc1ccc(-c2nc(CNS(=O)(=O)c3cc(OC)ccc3OC)cs2)cc1	·	·	·	-19	·	·
CCOC(=O)Cc1csc(NC(=O)COc2ccc(OC)cc2)n1	-9	10	5	91*	-5	1
COc1cc(-c2cc(-c3ccccc3)nc(SCC(=O)Nc3nccs3)c2C#N)cc(OC)c1OC	6	-35	2	-12	31*	-23
O=C(CNC(=S)NC(=O)c1ccco1)c1ccccc1	-10	5	0	47	-5	-14
CC(C)(C)NS(=O)(=O)c1ccc(Oc2ncc(C(F)(F)F)cc2Cl)cc1	-2	61*	-14	23	-3	1
C=CCN(C(=O)CCC(=O)O)C1CC(=O)N(c2ccc(OCCC)cc2)C1=O (stereo unspecified)	·	·	·	92*	·	·
CC1CC(=O)NN=C1c1ccc(NCCO)c([N+](=O)[O-])c1 (stereo unspecified)	40*	-41	25	-21	3	-17
O=c1[nH]c2ccccc2nc1Cc1ccccc1	-16	-21	-10	1	-5	-11
CC1=C(C(=O)OCCOC(C)C)C(c2cccnc2)C2=C(CCCC2=O)N1 (stereo unspecified)	-10	79*	-45	·	1	28
COc1ccc(S(=O)(=O)n2ccc(-c3ccc(OCCN(C)c4ccccn4)cc3)n2)cc1	0	66*	-16	29	-7	27
COc1cccc(/C=N/Nc2nc(Nc3ccccc3)nc(-n3nc(C)cc3C)n2)c1O	87*	2	34	22	2	-11
COc1cccc(OC)c1C(=O)NCCN1CCN(C(=O)c2c(OC)cccc2OC)CC1	16	14	-2	9	-2	2
COc1cc(C(=O)N2CCN(c3cc(Cl)ccc3Cl)CC2)cc(OC)c1OC	58*	6	70	·	0	5
O=C(NCc1ccccc1)c1n[nH]nc1-c1ccccc1O	·	·	·	58*	·	·
CC1CCCN(c2nc3ccsc3c(=O)s2)C1 (stereo unspecified)	92*	-21	91*	4	-8	-11
O=C(Nc1ccccc1-c1nc2ccccc2[nH]1)c1sc2ccccc2c1Cl	·	·	·	-22	·	·
Cc1noc(C)c1S(=O)(=O)Nc1ccc(C(=O)NCc2ccccc2)cc1	-10	-50	0	6	-2	5
COc1ccc(NC(=O)C(CC(C)C)NC(=O)c2ccccc2C)cn1 (stereo unspecified)	9	1	9	-13	-3	1
CC(=O)c1cccc(N(C(=O)c2cnccn2)C(C(=O)NCc2ccccc2)c2ccco2)c1 (stereo unspecified)	14	-13	-1	10	-9	3
COc1cc(C(=O)Nc2sc3c(c2C(=O)NCc2ccco2)CCCC3)cc(OC)c1OC	1	6	-20	14	23*	-21
O=C(c1ccccc1Sc1ccc([N+](=O)[O-])cc1)N1CCCCC1	·	·	·	1	·	·
COc1cccc(C(=O)NC2CCN(CC(=O)NCc3ccccc3OC)CC2)c1	-6	-18	-5	5	-2	11
COc1ccc(-n2nc3c(c2NC(=O)c2ccc(S(=O)(=O)N4CCOCC4)cc2)CS(=O)(=O)C3)cc1	·	·	·	-4	·	·
SMILES	VCAM1 TNFa inh	F-actin modifier	TNFa cytotox	E-sel TNF inh	S1P2 agonist	S1P2 blocker
CSc1oc(-c2ccco2)nc1S(=O)(=O)c1ccccc1	13	14	82*	·	-4	-7
COc1ccc(C(=O)/C=C/Nc2ccc([N+](=O)[O-])cc2C)c(OC)c1	-18	3	3	100*	-6	10
C=CCN1C(=O)/C(=C2/Sc3ccccc3N2CCCS(=O)(=O)O)SC1=S	0	65*	-37	-8	-3	9
CCOC(=O)c1cc2c(=O)n3ccccc3nc2n(C(C)C)c1=NC(=O)c1ccncc1	16	4	-32	·	18*	-8
CCCOC(=O)c1ccc(Cl)c(NC(=O)c2ccc(-c3ccccc3)cc2)c1	10	-2	-13	100*	-3	5
Cc1nc2c(sc3nc4c(cc32)COC(C)(C)C4)c(=O)o1	-1	-1	-1	81*	-5	3
O=c1c(-c2ccc(Br)cc2)coc2c(CN3CCOCC3)c(O)ccc12	62*	5	32	-9	-3	1
COCCCC1CCN(Cc2nc(-c3ccccc3)no2)CC1	·	·	·	-14	·	·
Oc1ccc(Nc2nc(NCC3CCCO3)c3ccccc3n2)cc1 (stereo unspecified)	-8	0	-42	16	-4	8
O=c1cc(CO)oc(CN2CCN(c3cccc(C(F)(F)F)c3)CC2)c1O	0	-6	-27	-1	-4	-15
O=c1c(-c2nc3ccccc3s2)cccn1Cc1ccc(Cl)cc1	2	10	-8	23	96*	-87
COc1ccc2[nH]c(=O)c3c(c2c1)OC(C)(C)C=C3	8	-8	-18	·	-11	57*
CCN(CC)c1ccc2cc(-c3nc4ccccc4n3C)c(=O)oc2c1	70*	-23	66	·	3	69*
O=C(Nc1ccc([N+](=O)[O-])cn1)C1CC2CCC1C2 (stereo unspecified)	·	·	·	2	·	·
O=C(Nc1cccc(Cl)c1)OCc1cn(-c2ccc(Cl)cc2)nn1	30	-4	6	-21	-8	8
Cc1nc(NC(=O)c2ccccc2[N+](=O)[O-])sc1C(=O)N(C)C	·	·	·	13	·	·
C=CCn1c2ccccc2c2nnc(SCN3C(=O)c4ccccc4C3=O)nc21	2	-10	9	-1	20*	-21
Fc1ccc(CNc2nc(-c3ccccc3)nc3ccccc23)cc1	·	·	·	100*	·	·
O=c1c2c(-c3cccs3)csc2ncn1/N=C/c1ccc(OC(F)F)cc1	9	2	-29	18	-2	4
Cc1ccc2[nH]c(=O)c(C(c3nnnn3CC3CCCO3)N3CCCc4ccccc43)cc2c1 (stereo unspecified)	-10	-15	2	-2	0	-23
CCOC(=O)c1c(NC(=O)Cn2cnc([N+](=O)[O-])n2)sc(C)c1C	·	·	·	-3	·	·
CN(C)c1ccc(NC(=O)COC(=O)Cn2nnc3ccccc32)cc1	·	·	·	89*	·	·
CCOC(=O)N1CCC(NC(=O)c2ccc(CNS(=O)(=O)c3ccc(F)cc3)cc2)CC1	-9	76*	-51	·	1	23
O=C(c1ccccc1)c1nc[nH]c1C(=O)Nc1ccccc1	-50	16	-30	2	-3	-3
